One sequence from paper PMC7862700, “An all-to-all approach to the identification of sequence-specific readers for epigenetic DNA modifications on cytosine” can be followed below.

Holding throughout (test): DAPPL (digital affinity profiling via proximity ligation, sequencing); 10 mM Tris-HCl pH 7.5, 50 mM NaCl, 1 mM DTT, 4% glycerol, room temperature, 30 min; GST-TFs on glutathione beads, 16-mer random dsDNA library, 0.1% formaldehyde crosslink after washing; high values mean tight binding
One assay concerns the target T1, FEV (Homo sapiens, UniProt Q99581 1-238).
T1 sequence: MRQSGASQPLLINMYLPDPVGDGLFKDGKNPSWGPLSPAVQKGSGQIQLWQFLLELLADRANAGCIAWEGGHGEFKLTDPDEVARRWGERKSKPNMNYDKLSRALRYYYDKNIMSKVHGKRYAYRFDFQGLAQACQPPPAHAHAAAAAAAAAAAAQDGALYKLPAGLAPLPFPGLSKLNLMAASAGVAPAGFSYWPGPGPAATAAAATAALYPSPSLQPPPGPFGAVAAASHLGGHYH
The following applies: protein: recombinant; tags: N-terminal GST; dsDNA, one strand shown. Put shortly: (§1)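 A tag-only sample was pooled with DNA-barcoded human transcription factors that had been expressed in yeast as GST fusions and captured on glutathione beads. The pools were incubated for 30 min at room temperature with 200 nmole of a random double-stranded 16-mer DNA library in Tris/NaCl/DTT/glycerol buffer, then washed, crosslinked with 0.1% formaldehyde, proximity-ligated (BsaI/T4 ligase, 1 h, 37 °C), PCR-amplified and sequenced on an Illumina NextSeq500. Binding signal is each hexamer's read frequency for a factor divided by its frequency for the tag-only sample.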

A further assay has as its target ETV5 (Homo sapiens, UniProt P41161 1-510). The following applies: protein: recombinant; tags: N-terminal GST; dsDNA, one strand shown. Put shortly:
as §1

A further assay deals with HSF1 (Homo sapiens, UniProt Q00613 1-529). Particulars: protein: recombinant; tags: N-terminal GST; chain copies: 3; dsDNA, one strand shown. A digest of the protocol: as §1
A further assay deals with T2, SPIC (Homo sapiens, UniProt Q8N5J4 1-248).
T2 sequence: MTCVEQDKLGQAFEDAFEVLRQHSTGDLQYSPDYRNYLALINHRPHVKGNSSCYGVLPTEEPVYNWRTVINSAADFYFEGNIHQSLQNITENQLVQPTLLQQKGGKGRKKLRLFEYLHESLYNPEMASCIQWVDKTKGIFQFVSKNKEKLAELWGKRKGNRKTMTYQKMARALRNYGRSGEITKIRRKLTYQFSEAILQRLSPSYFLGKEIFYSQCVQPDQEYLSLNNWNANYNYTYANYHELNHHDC
Particulars: protein: recombinant; tags: N-terminal GST; dsDNA, one strand shown. Put shortly:
as §1

Another assay has as its target ELF4 (Homo sapiens, UniProt Q99607 1-663). The following applies: protein: recombinant; tags: N-terminal GST; dsDNA, one strand shown. A digest of the protocol: as §1
For a further assay, the target named is T3, ELK4 (Homo sapiens, UniProt P28324-2 1-405).
T3 sequence: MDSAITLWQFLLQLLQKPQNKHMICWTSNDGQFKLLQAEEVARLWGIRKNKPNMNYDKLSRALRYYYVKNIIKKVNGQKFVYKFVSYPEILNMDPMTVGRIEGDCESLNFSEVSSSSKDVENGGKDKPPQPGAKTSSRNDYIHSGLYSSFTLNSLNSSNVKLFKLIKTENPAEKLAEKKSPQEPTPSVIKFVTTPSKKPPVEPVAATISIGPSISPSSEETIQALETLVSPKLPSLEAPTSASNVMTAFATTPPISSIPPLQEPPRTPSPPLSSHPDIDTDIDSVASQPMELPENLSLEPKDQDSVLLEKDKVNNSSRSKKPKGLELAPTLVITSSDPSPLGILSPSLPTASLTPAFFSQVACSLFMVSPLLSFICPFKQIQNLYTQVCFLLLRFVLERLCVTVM
Particulars: protein: recombinant; tags: N-terminal GST; dsDNA, one strand shown. Put shortly: as §1

Another assay deals with T4, ETV2 (Homo sapiens, UniProt O00321 1-342).
T4 sequence: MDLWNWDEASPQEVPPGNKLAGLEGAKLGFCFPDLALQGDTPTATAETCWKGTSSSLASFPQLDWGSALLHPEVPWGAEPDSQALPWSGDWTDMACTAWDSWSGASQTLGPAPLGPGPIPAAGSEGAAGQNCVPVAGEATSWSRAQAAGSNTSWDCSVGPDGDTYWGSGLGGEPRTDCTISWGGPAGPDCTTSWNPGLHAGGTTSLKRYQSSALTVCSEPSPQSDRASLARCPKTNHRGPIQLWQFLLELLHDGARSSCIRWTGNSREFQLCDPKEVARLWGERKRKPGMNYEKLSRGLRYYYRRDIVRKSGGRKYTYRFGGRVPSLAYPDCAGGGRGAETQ
Particulars: protein: recombinant; tags: N-terminal GST; dsDNA, one strand shown. A digest of the protocol: as §1

For the next assay, the target named is T5, ELF3 (Homo sapiens, UniProt P78545 1-371).
T5 sequence: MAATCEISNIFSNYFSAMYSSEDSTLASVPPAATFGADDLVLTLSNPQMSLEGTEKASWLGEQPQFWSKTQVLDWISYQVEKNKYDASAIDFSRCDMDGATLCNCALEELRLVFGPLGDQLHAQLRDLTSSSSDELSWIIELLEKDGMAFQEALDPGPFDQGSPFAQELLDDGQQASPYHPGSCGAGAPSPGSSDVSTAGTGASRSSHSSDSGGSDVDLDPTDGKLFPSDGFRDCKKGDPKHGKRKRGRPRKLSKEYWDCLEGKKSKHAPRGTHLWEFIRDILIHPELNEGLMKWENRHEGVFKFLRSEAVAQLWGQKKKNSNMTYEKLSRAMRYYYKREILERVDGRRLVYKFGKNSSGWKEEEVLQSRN
The following applies: protein: recombinant; tags: N-terminal GST; dsDNA, one strand shown. A digest of the protocol:
as §1

The target in a further assay is CRX (Homo sapiens, UniProt O43186 1-299). Particulars: protein: recombinant; tags: N-terminal GST; dsDNA, one strand shown. A digest of the protocol: as §1
The next assay addresses ETV1 (Homo sapiens, UniProt P50549 1-477). Particulars: protein: recombinant; tags: N-terminal GST; dsDNA, one strand shown. A digest of the protocol:
as §1

For a further assay, the target named is T6, ERF (Homo sapiens, UniProt P50548 1-548).
T6 sequence: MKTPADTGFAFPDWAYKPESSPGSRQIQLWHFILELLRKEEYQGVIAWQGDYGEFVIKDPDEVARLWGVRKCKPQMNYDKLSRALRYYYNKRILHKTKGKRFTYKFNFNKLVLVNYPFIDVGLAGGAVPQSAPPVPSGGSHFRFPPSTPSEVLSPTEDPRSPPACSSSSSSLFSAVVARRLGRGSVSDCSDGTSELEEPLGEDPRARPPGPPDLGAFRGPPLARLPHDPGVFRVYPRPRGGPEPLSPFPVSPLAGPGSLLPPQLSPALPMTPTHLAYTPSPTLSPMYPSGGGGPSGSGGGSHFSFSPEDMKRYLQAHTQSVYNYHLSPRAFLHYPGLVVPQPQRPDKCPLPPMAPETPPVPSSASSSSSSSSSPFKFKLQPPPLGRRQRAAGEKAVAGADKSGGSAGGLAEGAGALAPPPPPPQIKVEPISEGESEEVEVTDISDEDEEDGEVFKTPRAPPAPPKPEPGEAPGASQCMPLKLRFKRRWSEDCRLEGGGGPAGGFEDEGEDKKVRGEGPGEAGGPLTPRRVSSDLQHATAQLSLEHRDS
Particulars: protein: recombinant; tags: N-terminal GST; dsDNA, one strand shown. A digest of the protocol:
as §1

The target in a further assay is T7, ETV3L (Homo sapiens, UniProt Q6ZN32 1-361).
T7 sequence: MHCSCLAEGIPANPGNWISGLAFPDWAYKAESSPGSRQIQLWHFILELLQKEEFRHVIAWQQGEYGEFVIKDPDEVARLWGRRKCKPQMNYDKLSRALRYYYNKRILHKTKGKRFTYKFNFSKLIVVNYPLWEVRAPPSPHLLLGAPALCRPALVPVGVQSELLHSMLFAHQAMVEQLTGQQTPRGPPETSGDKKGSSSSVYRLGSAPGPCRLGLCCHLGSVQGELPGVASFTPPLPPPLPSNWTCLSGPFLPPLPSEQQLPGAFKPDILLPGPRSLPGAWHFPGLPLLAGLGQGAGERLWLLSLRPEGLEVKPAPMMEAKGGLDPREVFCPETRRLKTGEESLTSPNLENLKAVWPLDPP
Particulars: protein: recombinant; tags: N-terminal GST; dsDNA, one strand shown. A digest of the protocol: as §1

The target of another assay is T8, ETS2 (Homo sapiens, UniProt P15036 1-469).
T8 sequence: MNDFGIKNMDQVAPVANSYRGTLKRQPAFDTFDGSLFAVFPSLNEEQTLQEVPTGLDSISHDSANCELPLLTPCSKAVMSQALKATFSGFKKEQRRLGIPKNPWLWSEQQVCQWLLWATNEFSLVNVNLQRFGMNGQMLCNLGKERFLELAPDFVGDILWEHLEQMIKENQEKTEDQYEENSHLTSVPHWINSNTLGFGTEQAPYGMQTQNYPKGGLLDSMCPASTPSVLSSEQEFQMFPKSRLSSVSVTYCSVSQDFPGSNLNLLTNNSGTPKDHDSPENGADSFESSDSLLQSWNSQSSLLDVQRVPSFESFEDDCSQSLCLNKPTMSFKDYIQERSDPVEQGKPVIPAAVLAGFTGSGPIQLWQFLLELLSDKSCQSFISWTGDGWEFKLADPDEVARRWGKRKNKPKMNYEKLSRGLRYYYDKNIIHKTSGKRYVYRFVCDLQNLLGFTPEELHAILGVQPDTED
The following applies: protein: recombinant; tags: N-terminal GST; dsDNA, one strand shown. Put shortly:
as §1

The next assay deals with T9, SPDEF (Homo sapiens, UniProt O95238 1-335).
T9 sequence: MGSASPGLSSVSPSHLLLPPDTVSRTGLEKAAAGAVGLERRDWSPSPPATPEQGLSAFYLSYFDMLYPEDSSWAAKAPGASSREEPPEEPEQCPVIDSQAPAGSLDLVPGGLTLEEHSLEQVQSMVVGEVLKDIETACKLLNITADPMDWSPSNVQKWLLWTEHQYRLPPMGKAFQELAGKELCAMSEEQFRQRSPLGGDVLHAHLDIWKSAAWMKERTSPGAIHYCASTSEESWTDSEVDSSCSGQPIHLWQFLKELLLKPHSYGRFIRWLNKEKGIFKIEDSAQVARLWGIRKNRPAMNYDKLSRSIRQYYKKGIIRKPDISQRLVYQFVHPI
The following applies: protein: recombinant; tags: N-terminal GST; dsDNA, one strand shown. Put shortly: as §1

For a further assay, the target named is T10, ETV7 (Homo sapiens, UniProt Q9Y603 1-341).
T10 sequence: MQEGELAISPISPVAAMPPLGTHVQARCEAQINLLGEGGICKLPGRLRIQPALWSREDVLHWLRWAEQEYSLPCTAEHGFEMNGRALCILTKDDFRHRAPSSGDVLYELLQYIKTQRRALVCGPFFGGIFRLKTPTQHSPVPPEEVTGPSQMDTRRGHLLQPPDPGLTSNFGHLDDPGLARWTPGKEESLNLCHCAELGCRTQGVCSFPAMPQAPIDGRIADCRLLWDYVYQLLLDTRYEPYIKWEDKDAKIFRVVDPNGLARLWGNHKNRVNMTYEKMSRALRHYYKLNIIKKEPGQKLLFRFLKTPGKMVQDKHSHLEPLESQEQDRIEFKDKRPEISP
Particulars: protein: recombinant; tags: N-terminal GST; dsDNA, one strand shown. Put shortly:
as §1

Another assay has as its target T11, ELF5 (Homo sapiens, UniProt Q9UKW6-2 1-255).
T11 sequence: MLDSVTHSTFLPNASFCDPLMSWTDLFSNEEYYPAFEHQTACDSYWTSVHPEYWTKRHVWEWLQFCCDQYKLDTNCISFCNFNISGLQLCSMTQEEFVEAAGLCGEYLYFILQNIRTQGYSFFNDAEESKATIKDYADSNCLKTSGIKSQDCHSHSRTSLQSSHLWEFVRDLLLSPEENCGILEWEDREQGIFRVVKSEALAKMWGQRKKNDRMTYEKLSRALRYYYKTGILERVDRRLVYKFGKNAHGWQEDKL
The following applies: protein: recombinant; tags: N-terminal GST; dsDNA, one strand shown. A digest of the protocol:
as §1

In another assay the target is T12, ETV3 (Homo sapiens, UniProt P41162-2 1-143).
T12 sequence: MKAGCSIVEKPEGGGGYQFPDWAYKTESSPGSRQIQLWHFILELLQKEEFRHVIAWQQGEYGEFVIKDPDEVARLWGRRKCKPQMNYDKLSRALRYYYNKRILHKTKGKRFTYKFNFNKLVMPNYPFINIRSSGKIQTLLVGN
The following applies: protein: recombinant; tags: N-terminal GST; dsDNA, one strand shown. A digest of the protocol:
as §1

A further assay concerns the target ETV6 (Homo sapiens, UniProt P41212 1-452). The following applies: protein: recombinant; tags: N-terminal GST; dsDNA, one strand shown. A digest of the protocol:
as §1

Sequence of ETV5 (P41161 whole entry): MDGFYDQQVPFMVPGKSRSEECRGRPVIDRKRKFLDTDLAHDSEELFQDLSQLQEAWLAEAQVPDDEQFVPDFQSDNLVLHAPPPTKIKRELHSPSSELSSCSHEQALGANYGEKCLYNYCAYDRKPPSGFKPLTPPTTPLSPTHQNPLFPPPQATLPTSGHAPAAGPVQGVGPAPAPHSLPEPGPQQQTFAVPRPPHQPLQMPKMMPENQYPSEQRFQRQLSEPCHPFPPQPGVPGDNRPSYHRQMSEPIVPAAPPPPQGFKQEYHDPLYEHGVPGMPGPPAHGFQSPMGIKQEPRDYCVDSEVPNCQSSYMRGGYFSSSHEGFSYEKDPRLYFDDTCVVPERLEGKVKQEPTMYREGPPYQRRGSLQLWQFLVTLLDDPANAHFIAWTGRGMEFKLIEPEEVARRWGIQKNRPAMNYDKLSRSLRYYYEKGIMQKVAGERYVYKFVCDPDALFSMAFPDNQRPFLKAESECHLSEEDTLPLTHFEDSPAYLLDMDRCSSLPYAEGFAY
Sequence of CRX (O43186 whole entry): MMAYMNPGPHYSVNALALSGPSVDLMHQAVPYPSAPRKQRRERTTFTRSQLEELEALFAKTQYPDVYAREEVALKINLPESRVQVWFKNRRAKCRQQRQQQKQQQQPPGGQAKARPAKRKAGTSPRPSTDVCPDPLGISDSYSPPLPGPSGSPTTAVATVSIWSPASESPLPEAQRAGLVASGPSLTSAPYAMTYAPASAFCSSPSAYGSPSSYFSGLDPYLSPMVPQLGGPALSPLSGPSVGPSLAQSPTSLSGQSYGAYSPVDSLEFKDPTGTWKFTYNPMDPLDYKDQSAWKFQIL
Sequence of ELF4 (Q99607 whole entry): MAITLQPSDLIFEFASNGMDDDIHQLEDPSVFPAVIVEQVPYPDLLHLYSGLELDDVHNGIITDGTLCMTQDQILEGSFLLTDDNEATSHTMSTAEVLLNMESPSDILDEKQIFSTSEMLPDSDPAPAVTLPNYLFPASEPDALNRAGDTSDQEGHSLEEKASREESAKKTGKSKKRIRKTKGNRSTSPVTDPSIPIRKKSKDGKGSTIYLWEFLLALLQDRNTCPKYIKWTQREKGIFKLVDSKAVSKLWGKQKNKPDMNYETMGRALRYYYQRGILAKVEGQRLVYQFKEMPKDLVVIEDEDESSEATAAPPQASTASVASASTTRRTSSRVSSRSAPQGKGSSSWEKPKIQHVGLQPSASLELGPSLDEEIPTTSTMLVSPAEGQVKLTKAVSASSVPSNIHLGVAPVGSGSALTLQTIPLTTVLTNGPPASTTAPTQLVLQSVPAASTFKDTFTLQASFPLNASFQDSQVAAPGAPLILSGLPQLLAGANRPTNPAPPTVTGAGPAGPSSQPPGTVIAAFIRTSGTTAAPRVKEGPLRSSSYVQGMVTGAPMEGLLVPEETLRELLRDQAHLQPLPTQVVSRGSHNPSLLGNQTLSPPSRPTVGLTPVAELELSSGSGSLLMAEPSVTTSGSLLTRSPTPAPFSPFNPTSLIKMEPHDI
Sequence of ETV6 (P41212 whole entry): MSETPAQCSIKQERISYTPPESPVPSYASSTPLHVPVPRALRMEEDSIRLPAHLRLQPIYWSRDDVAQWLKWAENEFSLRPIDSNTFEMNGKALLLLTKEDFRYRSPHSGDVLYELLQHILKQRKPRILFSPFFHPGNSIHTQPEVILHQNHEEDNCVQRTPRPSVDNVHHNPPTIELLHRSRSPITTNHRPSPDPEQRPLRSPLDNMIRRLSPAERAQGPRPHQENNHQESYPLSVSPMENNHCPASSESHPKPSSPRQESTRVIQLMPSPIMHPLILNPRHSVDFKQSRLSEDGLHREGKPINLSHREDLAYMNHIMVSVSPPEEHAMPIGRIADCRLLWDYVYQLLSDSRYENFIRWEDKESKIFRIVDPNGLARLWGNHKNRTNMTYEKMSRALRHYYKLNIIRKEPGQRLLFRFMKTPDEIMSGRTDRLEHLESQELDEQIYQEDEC
Sequence of HSF1 (Q00613 whole entry): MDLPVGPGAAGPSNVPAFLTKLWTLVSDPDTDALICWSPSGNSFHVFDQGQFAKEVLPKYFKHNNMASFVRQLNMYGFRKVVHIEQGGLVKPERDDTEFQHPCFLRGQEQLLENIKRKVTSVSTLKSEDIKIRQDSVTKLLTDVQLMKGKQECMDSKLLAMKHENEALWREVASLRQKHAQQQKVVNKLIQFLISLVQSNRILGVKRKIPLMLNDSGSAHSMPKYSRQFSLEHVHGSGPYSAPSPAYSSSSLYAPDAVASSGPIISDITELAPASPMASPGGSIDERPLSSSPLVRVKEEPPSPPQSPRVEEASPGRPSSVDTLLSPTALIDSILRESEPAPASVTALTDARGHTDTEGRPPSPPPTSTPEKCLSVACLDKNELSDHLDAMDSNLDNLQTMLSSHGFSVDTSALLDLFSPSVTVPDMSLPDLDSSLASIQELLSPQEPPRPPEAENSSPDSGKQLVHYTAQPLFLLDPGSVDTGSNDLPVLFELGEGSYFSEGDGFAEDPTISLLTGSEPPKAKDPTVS
Sequence of ETV1 (P50549 whole entry): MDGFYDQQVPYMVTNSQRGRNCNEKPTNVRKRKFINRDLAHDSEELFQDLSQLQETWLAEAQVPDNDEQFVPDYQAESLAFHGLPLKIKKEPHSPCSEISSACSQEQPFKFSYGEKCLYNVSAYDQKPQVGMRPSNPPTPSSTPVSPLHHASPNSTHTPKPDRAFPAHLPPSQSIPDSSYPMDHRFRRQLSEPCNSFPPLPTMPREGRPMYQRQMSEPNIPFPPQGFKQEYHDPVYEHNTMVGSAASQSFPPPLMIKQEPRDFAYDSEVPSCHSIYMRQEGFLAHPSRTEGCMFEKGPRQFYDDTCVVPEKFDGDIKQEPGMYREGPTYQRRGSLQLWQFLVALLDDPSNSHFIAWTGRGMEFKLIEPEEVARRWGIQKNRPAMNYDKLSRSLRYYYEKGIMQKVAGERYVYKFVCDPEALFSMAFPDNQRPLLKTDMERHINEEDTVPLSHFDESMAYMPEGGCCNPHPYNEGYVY

Turning to ATAATC, the binding signal with FEV is 1.1 fold enrichment (6-mer frequency, TF over GST control); in the assay with ETV5 it was 1.17 fold enrichment (6-mer frequency, TF over GST control); with HSF1, 2.86 fold enrichment (6-mer frequency, TF over GST control); in the assay with SPIC, 1.16 fold enrichment (6-mer frequency, TF over GST control); with ELF4 it was 1.13 fold enrichment (6-mer frequency, TF over GST control); in the assay with ELK4, 1.13 fold enrichment (6-mer frequency, TF over GST control). The binding signal in the assay with ETV2 was 1.21 fold enrichment (6-mer frequency, TF over GST control); with ELF3, 1.15 fold enrichment (6-mer frequency, TF over GST control); with CRX, 4.71 fold enrichment (6-mer frequency, TF over GST control); with ETV1, 1.12 fold enrichment (6-mer frequency, TF over GST control); with ERF, 1.2 fold enrichment (6-mer frequency, TF over GST control); in the assay with ETV3L, 1.16 fold enrichment (6-mer frequency, TF over GST control). Moreover, the binding signal was 1.16 fold enrichment (6-mer frequency, TF over GST control) in the assay with ETS2; 1.17 fold enrichment (6-mer frequency, TF over GST control) with SPDEF; 1.14 fold enrichment (6-mer frequency, TF over GST control) with ETV7; 1.13 fold enrichment (6-mer frequency, TF over GST control) in the assay with ELF5; 1.15 fold enrichment (6-mer frequency, TF over GST control) with ETV3; 1.19 fold enrichment (6-mer frequency, TF over GST control) with ETV6.
